Screens from PubChem BioAssay.
Only some compounds are listed: those with a hit (about 2.3% of all), similar ones and a draw of the others.
iPSC survival up – increases survival of single human iPS cells; survival enhancement, % at 20 µM; hiPSC single-cell survival, ATPlite luminescence; 100% = ROCK inhibitor wells, 0% = DMSO; AID 602274; hit rate 0.044% among 360,000; in the data active = survival enhancement above about 18%;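 note: cells exposed to compounds for 16 hours before the ATP read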
TWEAK Fn14 block – blocks TWEAK-Fn14 interaction in a reporter cell assay; TWEAK-stimulated Fn14 reporter cells, luciferase luminescence, 8 h; inhibition, % at 10 µM; hit rate 2% among 360,000; AID 1159606; in the data active = inhibition above about 50%
LGR2 antag – Drosophila LGR2 receptor signaling inhibition; HEK293 LGR2, CRE-luciferase, bursicon-stimulated, 4 h; inhibition, % at 9.99 µM; hit rate 0.35% among 380,000; AID 720647;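 active = drop in luminescence signal, shown as inhibition above about 50% in the replicate tests, limit read from the data, passing the limit was not always enough; inconclusive = probably only some replicates passing the limit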;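 note: agonist challenge used bursicon conditioned medium at about half maximal strength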
CF NFkB inh – blocks PAF-induced NF-kB reporter in cystic fibrosis cells; KKLEB NF-kB-GFP reporter, GFP fluorescence overnight; inhibition, % at 5 µM; hit rate 0.86% among 360,000; AID 588850;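 active = at least 50% inhibition at 5 µM, scaled per plate between neutral and stimulator controls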;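 note: PAF is a Pseudomonas aeruginosa culture filtrate used as stimulus; plate controls were PAF-stimulated DMSO wells for no effect and unstimulated DMSO wells for full effect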
KKLEB cytotox – reduces viability of KKLEB cystic fibrosis airway cells. hit rate 0.36% among 360,000. activity change (cytotoxicity), % at 5 µM. AID 602141. KKLEB CF airway cells viability, ATPlite luminescence, overnight; hits give low values; cells stimulated with P. aeruginosa culture filtrate;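 active = corrected activity change at or below -50% at 5 µM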
HIF-2a block – blocks HIF-2a reporter activity; hit rate 0.72% among 360,000; inhibition, % at 18.8 µM; 786-0 RCC cells HIF-2a reporter, luciferase luminescence, overnight;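 active = inhibition of the luminescence signal of 40% or more relative to plate controls, in a single-dose primary screen at 18.75 µM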
CF NFkB conf – confirmation of cystic fibrosis induced NF-kB inhibitors; shares compounds with CF NFkB inh; KKLEB CF airway cells, PAF-induced NF-kB-GFP fluorescence, overnight; inhibition, % at 5 µM; hit rate 64% among 1,300; in the data active = inhibition above about 40%;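 note: stimulus PAF is a Pseudomonas aeruginosa filtrate and not platelet activating factor; plate controls were DMSO wells with stimulus for no effect and unstimulated DMSO wells for full effect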
Mdm2-MdmX confirm – Mdm2/MdmX (human) interaction inhibition, confirmed; shares compounds with HIF-2a block; SaOS-2 split-luciferase Mdm2/MdmX complementation, luminescence; hit rate 99% among 740; AID 504601; inhibition, % at 8 µM;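 active = mean inhibition of the luminescence signal across two replicates at or above 26 percent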
HIF-2a inh conf – HIF-2a inhibition, single concentration confirmation; 786-0 RCC cells, HIF-2a luciferase reporter luminescence, overnight; hit rate 56% among 1,800; shares compounds with HIF-2a block; AID 651580; inhibition, % at 18.8 µM;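 active = mean inhibition across four replicates of at least 40 percent at the single tested concentration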
HIF-1a counter – HIF-1a inhibition counter-screen for HIF-2a hits; MiaPaCa-2 HIF-1a luciferase reporter, desferoxamine, overnight; inhibition, % at 18.8 µM; hit rate 72% among 1,800; shares compounds with HIF-2a block;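 active = mean inhibition of the reporter signal across four replicates at the single tested dose of 50% or more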
* = called active by the depositor; ? = inconclusive; / = not tested or not shown.

SMILES	iPSC survival up	TWEAK Fn14 block	LGR2 antag	CF NFkB inh	KKLEB cytotox	HIF-2a block	CF NFkB conf	HIF-2a inh conf	HIF-1a counter	others
O=C(Nc1ccncc1)Nc1cccc(C(F)(F)F)c1	-0.5	19.9	5.4	39.2	-12.6	-12.5	/	/	/
CN(c1ccccc1)c1ccc(/C=C/[N+](=O)[O-])cc1	-2.5	102.8*	102.1*	65.4*	-9.0	91.9*	-22.5	84.7*	105.0*
CN(CCC#N)C(=O)COC(=O)c1ccccc1C(=O)c1ccc(Cl)c([N+](=O)[O-])c1	-4.3	30.1	/	76.1*	-28.2	43.1*	96.6*	0.0	68.2*
C=C1C(=O)C23C(O)C1CCC2C12COC3(O)C(O)C1C(C)(C)CCC2O (stereo not drawn)	-1.4	75.0*	/	81.9*	-47.6	95.4*	70.1*	93.8*	105.2*
O=C(CSc1ccccn1)Nc1nonc1[N+](=O)[O-]	-0.2	68.9*	45.9	88.2*	-15.2	46.5*	1.3	22.8	-33.7
C=C1C(=O)O[C@@H]2[C@H]1[C@@H](OC(=O)/C(C)=C/C)C/C(C)=C\C(=O)/C=C(\C)[C@@H]2O	1.3	66.6*	54.8*	85.9*	-3.5	94.9*	-10.8	72.8*	102.4*	Mdm2-MdmX confirm=103.5*
O=C(NC1Cc2ccccc2C1)[C@H]1[C@H](CO)[C@H]2Cn3c(cccc3=O)[C@@H]1N2Cc1ccccc1F	/	/	5.0	/	/	/	/	/	/
Oc1ccccc1-c1cc(-c2ccccc2)no1	-3.3	40.1	-14.6	-4.7	-8.8	-227.6	/	/	/
N#CC(C#N)=C1C=CC=CN1/C(=C\c1ccco1)C(=O)c1ccc(Br)cc1	1.5	92.1*	22.8	79.4*	-45.5	92.4*	24.2	97.7*	104.8*
CC(=O)N(C)C[C@H]1Oc2ncc(-c3cccnc3)cc2C(=O)N([C@H](C)CO)C[C@H]1C	/	/	-0.1	/	/	/	/	/	/
CC(=O)Nc1ccc(Nc2nc(-c3sc(NC(C)=O)nc3C)cs2)cc1	-0.8	-6.4	4.9	67.3*	-13.7	67.8*	87.1*	66.0*	91.0*
CC=Cc1ccc2n(c1=O)C[C@H]1[C@H](CO)[C@@H](C(=O)NCc3ccc(F)cc3)N(Cc3cncnc3)[C@@H]21 (mixture of isomers)	/	/	-14.6	/	/	/	/	/	/
CC(OC(=O)c1ccc(NC(=O)CC#N)cc1)C(=O)NC(c1ccccc1)c1ccccc1 (stereo not drawn)	0.3	4.9	5.1	-17.9	-1.3	7.9	/	/	/
COc1ccc(CN(C)C[C@@H]2Oc3c(NS(=O)(=O)c4cn(C)cn4)cccc3C(=O)N([C@H](C)CO)C[C@@H]2C)cc1	/	/	5.7	/	/	/	/	/	/
Cc1ccc(C(=O)c2cc([N+](=O)[O-])ccc2N2CCCCC2)c(C)c1	-0.6	27.1	5.5	63.0*	-49.6	29.6	83.2*	/	/
CS(=O)(=O)c1ncc(Cl)c(C(=O)Nc2ccc(OC(F)F)cc2)n1	0.0	70.3*	3.8	89.7*	-37.3	91.8*	87.7*	98.2*	99.8*	Mdm2-MdmX confirm=103.2*
O=[N+]([O-])c1cccc(-c2nc(-c3ccccc3)c(-c3cccs3)[nH]2)c1	2.7	12.0	2.3	13.9	-14.6	17.6	/	/	/
COC(=O)C1C=CC(OC2OC(COC(C)=O)C(OC(C)=O)C(OC(C)=O)C2OC(C)=O)n2c(=O)n(-c3ccccc3)c(=O)n21 (stereo not drawn)	-3.8	54.9*	?	80.4*	-7.4	85.4*	63.5*	93.3*	106.3*
O=c1cc(C(F)(F)F)[nH]c2ccc(OC(F)(F)F)cc12	-0.6	-3.9	/	26.4	-4.4	-15.4	/	/	/
O=C(COC(=O)c1ccccc1C(=O)c1ccc(Cl)c([N+](=O)[O-])c1)NC1CCCCCC1	17.3	98.5*	/	86.1*	-27.1	92.8*	105.8*	-1.1	105.6*	Mdm2-MdmX confirm=103.5*
O=C(N[C@H]1CC[C@@H](CCNS(=O)(=O)c2ccc(Cl)cc2)O[C@@H]1CO)c1cccnc1	/	/	3.3	/	/	/	/	/	/
O=C1C=CC2C3C(=O)N(c4ccccc4)C(=O)C3C1N2Cc1ccccc1 (stereo not drawn)	-4.1	94.8*	/	80.3*	-17.4	85.6*	-178.0	97.6*	104.2*
COc1ccc(C(=O)/C=C/c2ccc(N3CCCCC3)c([N+](=O)[O-])c2)cc1	-1.0	17.6	25.2	5.7	0.4	-8.7	/	/	/
C[C@@H]1CN([C@H](C)CO)C(=O)c2cccc(NC(=O)C3CCOCC3)c2O[C@@H]1CN(C)S(=O)(=O)c1ccccc1	/	/	-7.6	/	/	/	/	/	/
C[C@H]1CN([C@@H](C)CO)C(=O)Cc2cc(NS(C)(=O)=O)ccc2O[C@H]1CN(C)C(=O)Nc1cccc2ccccc12	/	/	6.3	/	/	/	/	/	/
SMILES	iPSC survival up	TWEAK Fn14 block	LGR2 antag	CF NFkB inh	KKLEB cytotox	HIF-2a block	CF NFkB conf	HIF-2a inh conf	HIF-1a counter	others
CC(C)(C)C(=O)Cn1ncc(Br)c(Br)c1=O	-3.0	79.1*	103.3*	78.3*	-40.9	94.3*	37.7	93.4*	105.2*
CCOC(=O)C(=Cc1ccc(-n2cncn2)cc1)C(=O)OCC	-1.5	100.7*	65.0*	75.1*	-7.7	94.5*	21.7	90.1*	105.9*
Cc1nn(-c2ccccc2)c(Cl)c1C(=O)N1CCN(c2ncnc3c2cnn3-c2ccccc2)CC1	2.3	105.8*	/	62.6*	-16.6	11.6	72.5*	/	/	Mdm2-MdmX confirm=99.7*
O=C1[C@@H](Oc2ccccc2)[C@@H](c2ccccc2)N1c1ccccc1	2.6	0.5	-11.0	3.8	-6.6	10.6	/	/	/
CS(=O)(=O)c1ccc(C(=O)OCC(=O)NC23CC4CC(CC(C4)C2)C3)cc1[N+](=O)[O-]	-1.4	101.6*	-3.1	61.4*	-16.2	92.0*	35.0	64.0*	94.3*
Cc1cccc(C)c1NS(=O)(=O)c1ccc(-c2cnc(C3CC3)o2)cc1	-0.3	39.9	-3.9	65.2*	-31.4	47.0*	73.1*	34.6	50.8*
O=C(Nc1ccc2nc3n(c(=O)c2c1)CCCCC3)c1cc([N+](=O)[O-])ccc1F	-0.4	97.2*	?	71.4*	-45.5	45.8*	11.5	19.6	105.3*
Cn1c(N)c(C(=O)COC(=O)c2ccccc2C(=O)c2ccc(Cl)c([N+](=O)[O-])c2)c(=O)n(C)c1=O	8.2	87.7*	/	65.3*	-19.4	71.0*	34.1	31.9	93.0*
CC(=O)c1ccc(-c2cnc3c(NC=O)cc(-c4ccc(C(=O)NC5CC5)cc4)cn23)cc1	-4.7	-14.8	14.0	56.0*	-29.5	38.6*	60.8*	36.6	94.2*
